Assay results published in PubChem BioAssay AID504333 (National Center for Advancing Translational Sciences (NCATS), 2011).
Out of some 360,000 compounds screened, about 16,000 (4.4%) were called active. Entries that show only a call come without a potency. Roughly 9% stayed inconclusive and do not appear here. Calls come from the whole dose curve; as a rule, active = well fitted inhibition curve with a large enough effect; inconclusive = small, poorly fitted or top-dose-only effect; inactive = no such curve, though single readings can be large or run the other way. The full list was thinned out, with actives kept by preference.

target: Bromodomain adjacent to zinc finger domain protein 2B (Homo sapiens) (UniProt Q9UIF8); assay: qHTS Assay for Inhibitors of BAZ2B; details: AlphaScreen BAZ2B-H3K14Ac peptide displacement; series mostly up to 114 µM; note: nearly all actives have a fitted effect of over 60% in size
Sequence (Q9UIF8 whole entry, looked up, the tested form may be a part): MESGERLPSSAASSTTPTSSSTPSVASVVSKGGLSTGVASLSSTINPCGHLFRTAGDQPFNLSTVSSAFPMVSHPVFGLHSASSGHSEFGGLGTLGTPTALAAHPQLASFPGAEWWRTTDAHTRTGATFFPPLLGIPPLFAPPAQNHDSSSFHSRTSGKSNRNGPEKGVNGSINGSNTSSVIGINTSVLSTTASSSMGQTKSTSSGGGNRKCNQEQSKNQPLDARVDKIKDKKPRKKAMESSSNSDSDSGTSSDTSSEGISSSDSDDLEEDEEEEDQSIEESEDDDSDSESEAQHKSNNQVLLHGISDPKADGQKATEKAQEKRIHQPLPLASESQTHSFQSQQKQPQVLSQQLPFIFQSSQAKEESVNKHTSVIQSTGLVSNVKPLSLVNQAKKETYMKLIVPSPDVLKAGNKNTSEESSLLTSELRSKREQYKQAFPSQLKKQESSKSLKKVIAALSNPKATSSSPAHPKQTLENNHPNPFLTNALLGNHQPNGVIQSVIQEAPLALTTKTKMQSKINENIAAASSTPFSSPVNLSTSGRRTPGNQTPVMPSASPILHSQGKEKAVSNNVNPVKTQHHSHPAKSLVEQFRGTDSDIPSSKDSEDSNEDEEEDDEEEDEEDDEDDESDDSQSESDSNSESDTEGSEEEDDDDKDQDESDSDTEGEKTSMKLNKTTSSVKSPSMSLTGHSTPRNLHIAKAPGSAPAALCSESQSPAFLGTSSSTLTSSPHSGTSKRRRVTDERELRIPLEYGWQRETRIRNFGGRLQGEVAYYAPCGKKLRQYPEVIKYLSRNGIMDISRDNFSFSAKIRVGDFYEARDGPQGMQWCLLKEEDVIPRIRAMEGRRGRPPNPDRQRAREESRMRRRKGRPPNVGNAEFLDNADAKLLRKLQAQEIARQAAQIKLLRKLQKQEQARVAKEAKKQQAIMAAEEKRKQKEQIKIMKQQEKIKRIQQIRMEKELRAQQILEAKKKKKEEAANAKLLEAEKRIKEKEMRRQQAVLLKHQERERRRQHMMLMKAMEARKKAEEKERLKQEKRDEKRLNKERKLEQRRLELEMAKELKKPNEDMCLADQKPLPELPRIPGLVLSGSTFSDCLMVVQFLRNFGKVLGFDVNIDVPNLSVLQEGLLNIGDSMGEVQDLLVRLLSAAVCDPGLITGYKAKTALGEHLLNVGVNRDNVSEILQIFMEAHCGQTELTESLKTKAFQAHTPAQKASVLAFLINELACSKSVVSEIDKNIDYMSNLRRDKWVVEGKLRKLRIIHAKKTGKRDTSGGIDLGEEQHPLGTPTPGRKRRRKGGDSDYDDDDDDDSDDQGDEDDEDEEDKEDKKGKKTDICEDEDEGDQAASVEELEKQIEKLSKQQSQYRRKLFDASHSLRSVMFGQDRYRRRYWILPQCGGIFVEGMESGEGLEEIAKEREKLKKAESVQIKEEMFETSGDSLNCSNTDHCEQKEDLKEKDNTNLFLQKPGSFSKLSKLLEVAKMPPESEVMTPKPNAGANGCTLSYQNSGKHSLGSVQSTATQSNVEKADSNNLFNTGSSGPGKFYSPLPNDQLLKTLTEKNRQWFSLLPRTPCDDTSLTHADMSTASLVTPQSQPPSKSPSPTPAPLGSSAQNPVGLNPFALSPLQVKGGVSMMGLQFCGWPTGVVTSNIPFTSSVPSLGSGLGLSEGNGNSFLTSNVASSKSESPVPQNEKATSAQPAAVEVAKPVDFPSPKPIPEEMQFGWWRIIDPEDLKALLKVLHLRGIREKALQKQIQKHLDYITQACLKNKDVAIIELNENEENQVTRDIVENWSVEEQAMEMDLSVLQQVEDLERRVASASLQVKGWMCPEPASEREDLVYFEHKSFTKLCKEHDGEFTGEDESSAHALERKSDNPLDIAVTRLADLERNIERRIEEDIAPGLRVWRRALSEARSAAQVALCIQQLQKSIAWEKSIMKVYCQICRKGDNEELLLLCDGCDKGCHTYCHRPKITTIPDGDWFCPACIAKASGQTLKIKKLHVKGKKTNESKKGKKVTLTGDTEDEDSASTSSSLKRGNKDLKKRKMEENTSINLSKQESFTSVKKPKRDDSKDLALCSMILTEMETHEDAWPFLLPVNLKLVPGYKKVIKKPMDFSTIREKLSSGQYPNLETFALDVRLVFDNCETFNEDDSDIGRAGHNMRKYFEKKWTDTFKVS
Summary of the method: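 AlphaScreen displacement: compounds (up to 110uM) incubated 30 min at room temperature with a preformed 50 nM BAZ2B/50 nM biotinylated H3K14Ac peptide complex in PBS pH 7.4 with Tween-20. Donor and acceptor beads at 10 ug/mL final added, 20 min light-protected before reading.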
Potency is the fitted concentration of half-maximal effect.

SMILES	Potency
O=c1nc2s/c(=C\c3ccco3)c(=O)n2nc1Cc1ccccc1	50.1 µM (active)
S=c1[nH]nc(-c2cccs2)n1/N=C/c1cccs1	inactive
CCc1nnc(NC(=O)c2cc(S(=O)(=O)N3CCCCC3)ccc2C)s1	inactive
O=S(=O)(O)Oc1c[nH]c2ccccc12	44.7 µM (active)
CCCOc1ccc(NC(=O)CC2C(=O)N(c3ccccc3)C(=O)N2Cc2ccco2)cc1 (stereo unspecified)	inactive
CCOC(=O)c1ccc(NC(=O)CCS(=O)(=O)c2ccc(C)cc2)cc1	inactive
Cc1c(Cl)cccc1NC(=O)C(=O)NCCc1csc2nc(-c3ccccc3F)nn12	inactive
COc1cc(OC)cc(C(=O)NCCSCc2ccco2)c1	inactive
O=C(CCn1ccc2cc(S(=O)(=O)N3CCCC3)ccc21)NCc1cccc(Cl)c1	inactive
Cc1ccc2onc(CC(=O)N3CCN(c4ccc(Cl)cc4)CC3)c2c1	inactive
O=C(NCCC1=CCCCC1)c1ccc2c(c1)N(Cc1ccccc1F)C(=O)c1ccccc1S2(=O)=O	inactive
CN(C)CCOC1c2ccccc2-c2ccccc21	inactive
CC(=O)c1ccc(NC(=O)CCc2nc(-c3ccc(C)cc3)no2)cc1	inactive
COC(=O)c1ccc(NC(=O)c2cc(S(=O)(=O)N3CCC(C)CC3)cn2C)cc1	inactive
CC(=O)N1CCN(CC(=O)Nc2ccc(SC(F)F)cc2)CC1	inactive
COc1cc(C2c3c(oc4ccccc4c3=O)C(=O)N2c2nc(C)c(C)s2)ccc1O (stereo unspecified)	inactive
Cc1ccccc1C(=O)Nc1sc2c(c1C(=O)N1CCC(C)CC1)CCCC2	inactive
COc1cccc(OC)c1C(=O)N1CCN(Cc2cccnc2)CC1	50.1 µM (active)
Cc1ccc(C(=O)NC(=S)Nc2ccc(N3CCOCC3)cc2)cc1	14.1 µM (active)
c1ccc2c(C[n+]3csc4ccccc43)cccc2c1	56.2 µM (active)
Cc1ccc(F)cc1NC(=O)CCSc1nc(-c2ccco2)cc(C(F)(F)F)n1	inactive

SMILES	Potency
CCCn1c(NCc2ccccc2F)nc2ccccc21	inactive
O=C(NCc1ccc2c(c1)CCN2C(=O)c1ccccc1)c1ccccc1	inactive
CCc1ccc(NC(=O)c2cnc3c(-c4ccccc4)c(C)nn3c2C)cc1	inactive
COc1ccc(-c2nc3ccc(C(=O)NCc4ccc(C)cc4)cc3nc2-c2ccc(OC)cc2)cc1	inactive
Cc1ccc(C(=O)N2CCc3cc(CNC(=O)c4ccc(Br)cc4)ccc32)cc1	inactive
COc1cccc(C(=O)NCc2ccc3c(c2)CCN3C(=O)c2ccncc2)c1	inactive
CCN(CC)C(=O)CSc1nc2cc3c(cc2c(=O)n1CCCC(=O)NCc1ccc2c(c1)OCO2)OCO3	inactive
Cc1ccc(Cl)cc1NC(=O)CSc1nc2ccccc2nc1Cc1ccccc1	inactive
Cc1cc(/C=N/Nc2ccc([N+](=O)[O-])cn2)c(C)n1-c1cccc(C(=O)O)c1	44.7 µM (active)
Cc1cccc(N2CCN(C(=O)CCn3c(=O)c4cccn4c4cccnc43)CC2C)c1 (stereo unspecified)	inactive
COc1ccccc1N1CCN(C(=O)c2c(-c3c(Cl)cccc3Cl)noc2C)CC1	inactive
COc1cc(OC)c(NC(=O)c2cnc(N3CCCC3)nc2C)cc1Cl	inactive
O=C1CC(c2ccc(F)cc2F)c2cc3c(cc2N1)OCO3 (stereo unspecified)	inactive
O=C(C1CCN(S(=O)(=O)c2cnc[nH]2)CC1)N1CCN(Cc2ccc3c(c2)OCO3)CC1	inactive
Clc1cccc(-n2ncc3c(NCCc4ccccc4)ncnc32)c1	inactive
Cc1nn(Cc2ccc(F)cc2)c(C)c1NC(=O)c1cc(CC(C)C)on1	inactive
COc1cc(-c2nnc(NC(=O)C3=COCCO3)o2)cc(OC)c1OC	39.8 µM (active)
Cc1ccc(NC(=O)c2oc3ccc(S(=O)(=O)N4CCCCC4)cc3c2C)cc1Cl	inactive
COc1ccc(Cn2cc(C(=O)c3ccc(C)cc3)c(=O)c3cc(OC)c(OC)cc32)cc1	inactive
Cc1ccc(-n2c(SCC(=O)Nc3cccc(F)c3)nc3c(oc4ccccc43)c2=O)cc1C	inactive
COc1ccccc1N1CCN(Cc2ccc(OC)c3ccccc23)CC1	28.2 µM (active)

SMILES	Potency
Cc1ccc(C)n1C(Cc1ccccc1)C(=O)O (stereo unspecified)	39.8 µM (active)
CC(C)c1ccc(NC(=O)c2cc(S(=O)(=O)N3CCc4ccccc4C3)ccc2F)cc1	inactive
Oc1c(C(c2ccccn2)N2CCOCC2)ccc2cccnc12 (stereo unspecified)	3.16 µM (active)
O=C(Nc1ccc(NC(=O)c2ccccc2F)cc1)c1ccccc1F	inactive
CC1=C(C(=O)Nc2ccccc2Cl)C(c2cccs2)n2ncnc2N1 (stereo unspecified)	inactive
CCc1ccc(S(=O)(=O)Nc2cc3c(C(=O)OCc4ccccc4)c(C)oc3c3ccccc23)cc1	inactive
CCN(CC)CCNc1ncnc2c1cnn2-c1cc(Cl)ccc1C	inactive
CC(C)Cc1nnc(NC(=O)CCc2ccccc2)s1	inactive
Cc1ccc(C)c(Nc2nnc(-c3ccc(C)c(S(=O)(=O)N4CCCCC4)c3)c3ccccc23)c1	inactive
N#Cc1nc(COc2ccc(Cl)cc2)oc1N1CCCC1	39.8 µM (active)
O=C(c1ccc2c(c1)N(Cc1ccc(Cl)cc1)C(=O)c1ccccc1S2(=O)=O)N1CCCCC1	inactive
COc1ccc(CCNC(=O)c2ccc(CSCc3ccc(C)cc3)o2)cc1OC	inactive
Cc1ccc(-c2ccnc3[nH]n(-c4ccccc4)c(=O)c23)cc1	inactive
CCN(CC)S(=O)(=O)c1ccc2c(c1)nc(CN(C)C(=O)Nc1ccc(Cl)cc1)n2C	inactive
Cc1c(CCC(=O)N[C@@H](CC(C)C)C(=O)O)c(=O)oc2c(C)c3oc4c(c3cc12)CCCC4	inactive
CSc1ccc(/C=N/N2CCN(Cc3ccccc3Cl)CC2)cc1	25.1 µM (active)
CCOC(=O)c1c(NC(=S)NC)sc2c1CCCC2	inactive
O=C(Nc1nnc(C2=COCCO2)o1)c1ccc([N+](=O)[O-])s1	79.4 µM (active)
COc1cc(NC(=O)c2cc3ccc4cccnc4c3[nH]2)cc(OC)c1OC	inactive
Cc1csc(NC(=O)CN2CCCCCC2)n1	50.1 µM (active)
CCC(C)NC(=O)CSC1=Nc2ccccc2C2=NC(CCC(=O)NCc3ccco3)C(=O)N12 (stereo unspecified)	inactive

SMILES	Potency
Cc1ccc(C(=O)Nc2nnc(C3=COCCO3)o2)cc1C	50.1 µM (active)
O=C(CCS(=O)(=O)c1ccc(Br)cc1)NCCc1ccc(Cl)cc1	50.1 µM (active)
Cc1ccc(NC(=O)COC(=O)CCc2nc3ccccc3n2-c2ccccc2)c(C)c1	inactive
CC(=O)c1cc(-c2ccccc2)n(CC(=O)NC2CCCCC2)c1C	inactive
CSc1cccc(NC(=O)CN2C(=O)CCc3cc(S(=O)(=O)N4CCCCC4)ccc32)c1	inactive
O=C(Cn1ccc(=O)[nH]c1=O)Nc1ccc(C(=O)O)c(O)c1	inactive
CC1Cc2cc(S(=O)(=O)CCC(=O)Nc3ccc(F)c(Cl)c3)ccc2N1C(=O)C1CC1 (stereo unspecified)	inactive
O=C(NCCCn1ccnc1)c1ccccc1F	inactive
CCOc1ccc(CNC(=O)c2ccc3c(c2)nnn3C2CCCC2)cc1	inactive
COc1ccc(CCNC(=O)c2c3c(nc4ccccc24)C(=O)N(C2CCCCC2)C3)cc1OC	inactive
CN(CC(=O)Nc1ccccc1F)S(=O)(=O)c1ccc2c(c1)c(=O)n(C)c(=O)n2C	inactive
CCOC(=O)C1CCCCN1Cc1ccc(OC)c(OC)c1OC (stereo unspecified)	31.6 µM (active)
Cc1ccccc1Nc1nc(N)nc(CN2CCN(c3ccccn3)CC2)n1	50.1 µM (active)
O=C(Nc1ccc(F)cc1)N1CCN(c2ccc(F)cc2)CC1	inactive
CCOc1ccc(N2CC(C)Cn3c2nc2c3c(=O)n(Cc3c(F)cccc3Cl)c(=O)n2C)cc1 (stereo unspecified)	inactive
O=C(Nc1ccc(F)cc1F)c1ccc2c(=O)n3c(nc2c1)CCCCC3	inactive
O=C(NCCN1C(=O)S/C(=C\c2cccnc2)C1=O)c1cccc(OC(F)F)c1	inactive
CC(=O)NC(Cc1c[nH]c2ccccc12)C(=O)NCCc1ccccc1 (stereo unspecified)	inactive
